# Results as given in PubChem BioAssay (NCATS).
# Where “and” joins values, the source holds several entries; their conditions need not be identical. Equal entries are not always repeated. Results filed as inconclusive are left out. A call without a number means that no potency is given here. Calls of active or inactive are those of the source. Unless noted, calls follow the shape of the dose curve; as a rule, active = well fitted curve in the direction sought with a large enough effect; inconclusive = small, poorly fitted or top-dose-only effect, or another doubt; inactive = no such curve, though single readings can be large; an effect the other way counts as inactive or inconclusive.
# Key:
# [1] = Primary qHTS for small molecule stabilizers of the endoplasmic reticulum resident proteome: Secreted ER Calcium Modulated Protein (SERCaMP) assay (AID 1508630)
# In short: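 GLuc-SERCaMP-expressing SH-SY5Y cells, pretreated 16 h with compound, are challenged with thapsigargin to empty ER calcium stores; after 4 h, coelenterazine is added directly to the medium and luminescence is imaged.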
# [2] = molecular target: Cytochrome P450 2D6 (Homo sapiens) (UniProt P10635); test: Cytochrome P450 family 2 subfamily D member 6 (CYP2D6) small molecule antagonists: luciferase biochemical (cell-free) qHTS assay (AID 1645840; active = well fitted curve in the direction sought with a large enough effect in the repeat runs; an effect the other way counts as inactive or inconclusive; also: nearly all actives have a fitted effect of over 55% in size; also: potency is read from the fitted curve at half-maximal effect)
# In short: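 P450-Glo luminescent screen: recombinant CYP2D6 enzyme–proluciferin substrate mix preincubated with compound 10 min at room temperature, then NADPH regeneration added for 1 h at room temperature. Detection reagent added for 20 min; luciferin light read as relative luminescence units.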
# [3] = molecular target: Cytochrome P450 2C9 (Homo sapiens) (UniProt P11712); test: Cytochrome P450 family 2 subfamily C member 9 (CYP2C9) small molecule antagonists: luciferase biochemical (cell-free) qHTS assay (AID 1645842; active = well fitted curve in the direction sought with a large enough effect in the repeat runs; an effect the other way counts as inactive or inconclusive; also: nearly all actives have a fitted effect of over 55% in size; also: potency is read from the fitted curve at half-maximal effect)
# In short: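 Luminescence, after 20 min with luciferin detection reagent, reflected CYP2C9 turnover during a 1 h NADPH-driven reaction at 37C. Enzyme-substrate mix contained 0.4% bovine serum albumin and was preincubated with compound 10 min at room temperature.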
# [4] = Primary qHTS for inhibitors of nuclear receptor binding SET domain protein 2 (NSD2) in an isogenic RCH-ACV NSD2 p.E1099K mutant (9B) (AID 1645876); also: nearly all actives have a fitted effect of over 70% in size; also: potency is read from the fitted curve at half-maximal effect
# [5] = Primary qHTS for inhibitors of nuclear receptor binding SET domain protein 2 (NSD2) in an RCH-ACV wild type WT cells (2C) (AID 1645877); also: nearly all actives have a fitted effect of over 70% in size; also: potency is read from the fitted curve at half-maximal effect
# [6] = A High-Content qHTS Against Drug Library for the Identification of Small Molecules that Inhibit DYT1 Early Onset Primary Dystonia-Associated Cell Pathology (AID 1645839; calls by dose curve; also: series mostly up to about 46 µM)
# In short: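 In this high-content image screen, delE TorsinA mislocalization in inducible Flp-In 293 cells is scored as %pathology, with cell count serving as the counterscreen. Compound exposure lasts 48 h under tetracycline induction in reduced-serum medium.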
# [7] = molecular target: Cytochrome P450 3A4 (Homo sapiens) (UniProt P08684); test: Cytochrome P450 family 3 subfamily A member 4 (CYP3A4) small molecule antagonists: luciferase qHTS assay (AID 1645841; active = well fitted curve in the direction sought with a large enough effect in the repeat runs; an effect the other way counts as inactive or inconclusive; also: nearly all actives have a fitted effect of over 45% in size)
# In short: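 Luminescent CYP3A4 activity readout: compounds plus enzyme-substrate mix 10 min at room temperature, reaction started with NADPH regenerating system for 1 h, stopped with detection reagent, read after 20 min. Ketoconazole served as control.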
# Sequence of Cytochrome P450 2D6 (Homo sapiens) (P10635 whole entry, looked up): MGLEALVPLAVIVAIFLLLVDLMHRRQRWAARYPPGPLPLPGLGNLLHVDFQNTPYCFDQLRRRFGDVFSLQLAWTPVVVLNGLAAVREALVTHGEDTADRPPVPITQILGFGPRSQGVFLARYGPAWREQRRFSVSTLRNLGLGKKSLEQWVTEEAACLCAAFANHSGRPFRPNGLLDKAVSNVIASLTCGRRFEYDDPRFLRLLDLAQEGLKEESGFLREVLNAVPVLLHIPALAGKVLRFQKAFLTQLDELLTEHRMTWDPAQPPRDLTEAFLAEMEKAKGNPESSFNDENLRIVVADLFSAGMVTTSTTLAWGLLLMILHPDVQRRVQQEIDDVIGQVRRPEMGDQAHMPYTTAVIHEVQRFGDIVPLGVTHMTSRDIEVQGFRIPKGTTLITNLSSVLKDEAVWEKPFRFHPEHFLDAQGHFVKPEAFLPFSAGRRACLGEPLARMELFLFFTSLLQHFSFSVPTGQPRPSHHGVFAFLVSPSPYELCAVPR
# Sequence of Cytochrome P450 2C9 (Homo sapiens) (P11712 whole entry, looked up): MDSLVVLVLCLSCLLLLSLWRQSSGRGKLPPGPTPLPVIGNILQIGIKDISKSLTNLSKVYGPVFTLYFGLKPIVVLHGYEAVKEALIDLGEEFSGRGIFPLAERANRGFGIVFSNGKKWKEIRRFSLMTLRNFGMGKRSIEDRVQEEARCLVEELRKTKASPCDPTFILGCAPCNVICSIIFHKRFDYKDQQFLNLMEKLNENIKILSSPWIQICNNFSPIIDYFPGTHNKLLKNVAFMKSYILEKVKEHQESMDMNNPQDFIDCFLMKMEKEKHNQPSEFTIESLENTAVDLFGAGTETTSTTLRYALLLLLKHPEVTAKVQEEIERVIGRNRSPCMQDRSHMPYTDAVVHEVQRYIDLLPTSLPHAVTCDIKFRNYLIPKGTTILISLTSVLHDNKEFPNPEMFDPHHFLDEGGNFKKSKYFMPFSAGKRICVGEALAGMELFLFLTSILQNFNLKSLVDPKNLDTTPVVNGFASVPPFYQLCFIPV
# Sequence of Cytochrome P450 3A4 (Homo sapiens) (P08684 whole entry, looked up): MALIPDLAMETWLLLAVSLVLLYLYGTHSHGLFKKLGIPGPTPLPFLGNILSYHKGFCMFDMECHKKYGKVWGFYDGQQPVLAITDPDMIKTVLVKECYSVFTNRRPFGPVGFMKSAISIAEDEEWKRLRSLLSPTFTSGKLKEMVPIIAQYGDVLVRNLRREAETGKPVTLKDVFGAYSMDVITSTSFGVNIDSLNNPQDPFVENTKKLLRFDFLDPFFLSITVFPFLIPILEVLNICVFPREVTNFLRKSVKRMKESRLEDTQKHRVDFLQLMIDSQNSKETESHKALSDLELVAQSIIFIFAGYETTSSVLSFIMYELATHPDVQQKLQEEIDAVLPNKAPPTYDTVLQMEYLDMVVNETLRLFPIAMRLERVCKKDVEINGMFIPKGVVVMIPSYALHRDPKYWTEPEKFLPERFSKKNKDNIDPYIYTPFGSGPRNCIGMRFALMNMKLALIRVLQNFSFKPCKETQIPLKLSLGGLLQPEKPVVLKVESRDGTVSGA
structure (smiles),measurement,setting,value
CCC=CC[C@H]1C(=O)CC[C@@H]1CC(=O)OC,Potency,[1],inactive
FC(F)(F)c1ccc(C=Cc2nc(COc3ccc(CCCCn4ccnn4)cc3)co2)cc1,Potency,[1],inactive
Cn1cnc(-c2cc3nccc(Oc4ccc(NC(=S)NC(=O)Cc5ccccc5)cc4F)c3s2)c1,Potency,[1],inactive
same,Potency,[2],inactive
same,Potency,[3],1.9 µM (active)
same,Potency,[4],5.15 µM (active) and 2.95 µM (active)
same,Potency,[5],5.78 µM (active) and 3.32 µM (active)
C[C@@H](NC(=O)c1ncnc(N)c1Cl)c1ncc(C(=O)Nc2cc(C(F)(F)F)c(Cl)cn2)s1,Potency,[1],inactive
same,Potency,[2],inactive
COc1ccnc(CS(=O)c2nc3ccc(OC(F)F)cc3[nH]2)c1OC (stereo not given),Potency,[1],inactive
same,outcome,[6],inactive
same,Potency,[2],5.49 µM (active) and 16.9 µM (active)
same,Potency,[3],27.5 µM (active) and 21.3 µM (active)
same,Potency,[4],15 µM (active) and 18.6 µM (active)
same,Potency,[5],15 µM (active) and 18.6 µM (active)
O=C(O)C1=NC(C(=O)O)CC(C=CN2c3cc(O)c(OC4OC(CO)C(O)C(O)C4O)cc3CC2C(=O)O)=C1 (stereo not given),Potency,[1],inactive
CN1CCN(c2ncc(-c3cc(Cl)cc(Cl)c3Cl)c(N)n2)CC1,Potency,[1],inactive
CC(C)C[C@@H](C(=O)N[C@H](C(=O)OC1CCCC1)c1ccccc1)[C@H](O)C(=O)NO,Potency,[1],inactive
same,Potency,[2],inactive
same,Potency,[3],5.35 µM (active)
same,Potency,[4],14.8 µM (active)
same,Potency,[5],14.8 µM (active)
C[C@@H](O)[C@H]1C(=O)N2C(C(=O)OCOC(=O)C(C)(C)C)=C(SC3CN(C4=NCCS4)C3)[C@H](C)[C@H]12,Potency,[1],inactive
Clc1ccc(COC(Cn2ccnc2)c2ccc(Cl)cc2Cl)c(Cl)c1 (stereo not given),Potency,[1],inactive
same,Potency,[2],1.07 µM (active)
same,Potency,[3],0.19 µM (active)
C[C@@H]1CCO[C@H]2Cn3cc(C(=O)NCc4ccc(F)cc4F)c(=O)c(O)c3C(=O)N12,Potency,[1],inactive
same,Potency,[2],inactive
same,Potency,[3],inactive
same,Potency,[4],20.5 µM (active)
Cc1ccccc1C(=O)c1ccc(Nc2ccc(Br)cc2N)cc1Cl,Potency,[1],inactive
same,Potency,[2],15.1 µM (active)
same,Potency,[3],10.7 µM (active)
same,Potency,[4],16.6 µM (active) and 5.78 µM (active)
CC(C)(OCc1nn(Cc2ccccc2)c2ccccc12)C(=O)O,Potency,[1],inactive
same,Potency,[2],inactive
same,outcome,[7],inactive
same,Potency,[3],inactive
same,Potency,[4],inactive
same,Potency,[5],inactive
COc1cc2ncnc(Nc3cc(Br)c(O)c(Br)c3)c2cc1OC,Potency,[1],inactive
same,Potency,[2],inactive
CN(C)c1ccc(-c2nc3ncc(Cl)c(N4CCN(CC(=O)Nc5nccs5)CC4)c3[nH]2)cc1,Potency,[1],inactive
same,Potency,[2],inactive
same,Potency,[3],0.536 µM (active)
CCCCC[C@H](O)C=C[C@H]1[C@H](O)CC(=O)[C@H]1CC=CCCCC(=O)O,Potency,[1],inactive
same,outcome,[6],inactive
same,Potency,[2],inactive
same,Potency,[3],inactive
same,Potency,[4],0.417 µM (active)
